Source: PubChem
Sfp PPTase inh = qHTS Assay for Inhibitors of Bacillus subtilis Sfp phosphopantetheinyl transferase (PPTase); Biochemical Sfp PPTase activity, qHTS; Potency, µM, inactives show largest response in the series, negative = inhibition, most hits filed as inhibitors; hit rate 3.5% among 310,000;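 also: the enzyme is Sfp with the accession as filed and its product quenches rhodamine fluorescence; 0% = enzyme reaction without inhibitor and -100% = no enzyme wells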
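Compounds were incubated with enzyme (final 15 nM) for 15 min at room temperature before substrate addition started the reaction. Fluorescence at 525 nm excitation, 598 nm emission was recorded immediately and after 30 minutes.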
BAZ2B inh = qHTS Assay for Inhibitors of BAZ2B | Bromodomain adjacent to zinc finger domain protein 2B (Homo sapiens), Q9UIF8 | AlphaScreen BAZ2B-H3K14Ac peptide displacement | Potency, µM (titrated, usually from 114 µM), inactives show top-dose activity change, negative = inhibition, actives largely listed as inhibitors | hit rate 4.4% among 360,000 | AID 504333, 2011; also: % is scaled to controls: 0 for no effect and ±100 for the full control effect; nearly all actives have a fitted effect of over 60% in size
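In this displacement format the biotinylated H3(5-23) peptide acetylated at Lys14 serves as ligand at 50 nM, with BAZ2B at 50 nM in PBS pH 7.4 containing 0.01% Tween-20. Donor and acceptor beads are 10 ug/mL final.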
L3MBTL1 block = qHTS Assay for the Inhibitors of L3MBTL1; Lethal(3)malignant brain tumor-like protein 1 (Homo sapiens), Q9Y468; AlphaScreen L3MBTL1–H3K9me1 peptide binding; Potency, µM (titrated, usually from 57.1 µM), without a hit: at the top dose activity, negative = inhibition, most hits filed as inhibitors; hit rate 0.66% among 230,000; AID 485360, 2010; also: % is scaled to controls: 0 for no effect and ±100 for the full control effect; nearly all actives have a fitted effect of over 60% in size
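L3MBTL1 50 nM + b-AHA-H3(1-15)K9me1 75 nM, 30 min RT; compound added, 30 min RT; streptavidin donor/Ni-chelate acceptor beads 10 ug/mL each final, 30 min RT dark; AlphaScreen read.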
G9a inh = qHTS Assay for Inhibitors of Histone Lysine Methyltransferase G9a; Potency, µM (doses to about 102 µM), for inactives: top-dose activity, negative = inhibition, actives largely listed as inhibitors; G9a H3K9 monomethylation, AlphaScreen, 2 h; hit rate 8.8% among 350,000; AID 504332, 2011; Histone-lysine N-methyltransferase EHMT2 (Homo sapiens), Q96KQ7; also: % is scaled to controls: 0 for no effect and ±100 for the full control effect; nearly all actives have a fitted effect of over 75% in size
Target sequence (Q96KQ7 913-1193 limits assumed): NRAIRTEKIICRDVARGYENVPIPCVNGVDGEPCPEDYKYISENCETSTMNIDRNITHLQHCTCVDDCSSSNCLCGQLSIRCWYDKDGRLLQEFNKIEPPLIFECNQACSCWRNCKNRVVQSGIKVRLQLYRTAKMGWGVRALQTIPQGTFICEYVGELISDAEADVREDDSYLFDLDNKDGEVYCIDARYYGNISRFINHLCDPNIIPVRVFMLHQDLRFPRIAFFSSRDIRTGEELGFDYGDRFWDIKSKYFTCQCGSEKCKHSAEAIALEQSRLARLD
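Using a bead-based AlphaScreen, monomethylated H3K9 product from 2 h room-temperature reactions (G9a 20 nM, peptide 500 nM, SAM 20 uM) was detected with 0.5 ug/mL rabbit anti-H3K9me1 antibody.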
JMJD2A Tudor inh = qHTS Assay for Inhibitors of JMJD2A-Tudor Domain; AlphaScreen JMJD2A-Tudor / H3K4me3 peptide binding; hit rate 4.4% among 390,000; AID 504339, 2011; Potency, µM (titrated, usually from 114 µM), for inactives: at the highest dose activity change, negative = inhibition, actives largely listed as inhibitors; also: % is scaled to controls: 0 for no effect and ±100 for the full control effect; nearly all actives have a fitted effect of over 50% in size
HP1b chromo inh = HTS for Inhibitors of HP1-beta Chromodomain Interactions with Methylated Histone Tails; Chromobox protein homolog 1 (Homo sapiens), P83916; AlphaScreen HP1-beta / biotin-H3K9me3 peptide binding; Potency, µM (top dose mostly 114 µM), for inactives: at the highest dose activity change, negative = inhibition, actives largely listed as inhibitors; hit rate 0.56% among 390,000; also: nearly all actives have a fitted effect of over 70% in size
Target sequence (P83916 whole entry, looked up): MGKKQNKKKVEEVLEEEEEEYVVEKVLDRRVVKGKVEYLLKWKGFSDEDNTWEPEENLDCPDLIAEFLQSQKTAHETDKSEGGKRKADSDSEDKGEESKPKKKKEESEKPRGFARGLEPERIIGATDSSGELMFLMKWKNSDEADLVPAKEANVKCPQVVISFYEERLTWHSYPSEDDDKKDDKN
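HP1-beta protein (50 nM final) preincubated 30 min at room temperature with biotinylated H3(1-18)K9me3 peptide (50 nM) in PBS pH 7.4, 0.01% Tween-20, then compound added for 30 min. AlphaScreen streptavidin donor/nickel chelate acceptor beads (10 ug/mL final), 30 min dark, luminescence read.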
* hit, by the source's call; ? = inconclusive; / = not tested or not shown; [ ] = another dose, or the depositor's remark. Compounds with a hit are over-represented: about 12% of the library has one in this group of screens. Calls follow the shape of the dose curve; as a rule, active = well fitted curve in the direction sought with a large enough effect; inconclusive = small, poorly fitted or top-dose-only effect, or another doubt; inactive = no such curve, though single readings can be large; an effect the other way counts as inactive or inconclusive. Potency is read from the fitted curve at half-maximal effect.

SMILES | Sfp PPTase inh | BAZ2B inh | L3MBTL1 block | G9a inh | JMJD2A Tudor inh | HP1b chromo inh
COc1ccc(NC(=O)CN(C)C(=O)c2ccc(-c3ccccc3Cl)o2)cc1 | / | -30% | 0% | 40µM* | -18% | 15%
N#CC1(NC(=O)COc2ccc(S(=O)(=O)N3CCCC3)cc2[N+](=O)[O-])CCCCC1 | / | -23% | 4% | 14µM* | -14% | 1%
COc1cccc(CNc2ccc(S(N)(=O)=O)cc2)c1OC | 12% | 1% | 3% | 14%[12.7 µM] | -7% | 25%
S=c1[nH]nc(-c2ccc(Br)cc2)n1-c1ccc2c(c1)OCCO2 | 40µM* | ? | -8% | 1.6µM* | 71µM* | 9%
O=C(N=Nc1c(O)[nH]c2ccccc12)c1cccs1 | -28% | -24% | / | 79µM* | -12% | 31%
C=CCNc1nc(Nc2ccc([N+](=O)[O-])cc2)nc(N2CCCC2)n1 | 1% | -13% | / | -29% | ? | 14%
Cn1cnc([N+](=O)[O-])c1Oc1ccc2ccccc2c1 | -14% | -7% | -12% | 50µM* | -24% | 23%
Cc1ccc(NC(=O)C2(c3ccccc3)CCOCC2)cc1 | 21% | -9% | -20% | 7% | 50µM* | -6%
Cc1ccccc1N1CCN(C(=S)c2ccc(-c3cccc([N+](=O)[O-])c3)o2)CC1 | -5% | / | / | 13µM* | ? | -24%
O=C(NCc1ccccc1)c1ccccc1C(=O)c1ncc[nH]1 | ? | ? | 0% | 13µM* | -2% | 29%
CCCC[C@H]1CCCO[C@@](C(=O)NCCN2CCOCC2)(C(F)(F)F)C1 | -4% | / | / | / | -1% | 15%
O=C1SC(c2ccccc2)=N/C1=C/c1ccco1 | -4% | -30% | -6% | 50µM* | ? | -13%
Cc1cc(C)c2c(c1)c(C)cc1nnc(SCC(=O)c3ccccc3)n12 | / | -18% | / | ? | -11% | 55%
Cc1cc(C(=O)NNC(=S)NCc2ccccc2)no1 | 16% | 4% | / | 1% | -5% | 43%
Cc1ccc(SCc2nc(-c3ccc(C(=O)Nc4cc(C)ccc4C)cc3)oc2C)cc1 | / | -11% | / | -30%[59 µM] | -6% | 54%
O=C(COc1ccccc1C(=O)c1cnn(-c2ccccc2)c1)Nc1ccccc1 | 6% | -1% | 3% | 45µM* | -20% | 13%
CCOC(=O)c1c(NC(=O)Cc2ccccc2)sc2c1CC(C)(C)NC2(C)C | -4% | -11% | -4% | ? | -28% | 19%
Cn1c(=O)[nH]c2sc3c(c2c1=O)CC(C)(C)OC3 | 4% | 12% | / | 14%[12.7 µM] | 13% | 16%
O=C(Cc1cnn(-c2ccccc2)c1)c1ccc(O)c(O)c1O | 32µM* | ? | / | 13µM* | ? | ?
O=[N+]([O-])c1ccc(/C=N/Nc2nc(N3CCCC3)nc(N3CCCC3)n2)o1 | -2% | -5% | / | -10%[59 µM] | -31% | 11%
COc1ccccc1CCNC(=O)C1(c2cccs2)CCOCC1 | / | -2% | / | -2%[59 µM] | -8% | 12%
COc1ccc(C(=O)Nc2ccccc2C(=O)Nc2ccncc2)cc1 | 6% | ? | / | 45µM* | -14% | 24%
CC1Cn2c(C(=O)NCCc3ccc(Cl)cc3)cc3cccc(c32)S1 (centres undefined) | / | 1% | / | 33%[59 µM] | 46% | 89%
COc1cc(/C=C2\C(=O)N(c3ccccc3)N=C2C)ccc1Oc1ccc([N+](=O)[O-])cc1[N+](=O)[O-] | -7% | 45µM* | -22% | ? | 25µM* | ?
Cc1ccc(O)c(N=Nc2ccc(S(=O)(=O)N3CCOCC3)cc2)c1 | 9% | 8.9µM* | -20% | -31%[12.7 µM] | 14µM* | ?
SMILES | Sfp PPTase inh | BAZ2B inh | L3MBTL1 block | G9a inh | JMJD2A Tudor inh | HP1b chromo inh
Cc1ccc(NC(=O)Cn2c(O)c(N=NS(=O)(=O)c3ccc(C)cc3)c3ccccc32)cc1 | -4% | -39% | 7% | 2.5µM* | 25µM* | -1%
O=C(NC(=S)Nc1nc(-c2ccc([N+](=O)[O-])cc2)cs1)c1ccco1 | -17% | -24% | / | 25µM* | -25% | -15%
Cc1ccc(Cn2c(CNC(=O)Cc3cccc([N+](=O)[O-])c3)nc3cccnc32)cc1 | / | -6% | / | -2%[59 µM] | -1% | 6%[57 µM]
CC(=O)c1ccc(-n2nnnc2SCC(=O)Nc2sc(C)c(C)c2C#N)cc1 | 50µM* | 7% | ? | -14% | ? | 12%
CN(C)c1ccc(N=Nc2ccccc2C(=O)OCC(=O)Nc2ccccc2C(F)(F)F)cc1 | -4% | 10µM* | 25µM* | 10µM* | 7.1µM* | ?
CC(C)(C)C1CCc2oc3ccc(NS(=O)(=O)c4cc(Cl)ccc4Cl)cc3c2C1 (centres undefined) | / | -33% | / | -9%[59 µM] | -29% | 11%
O=c1c2cc(F)ccc2sn1-c1ccc(F)cc1 | / | 10µM* | -3% | 7%[0.501 µM] | 20µM* | -4%
Cc1ccc(S(=O)(=O)N2[C@@H](c3ccccc3)C(C(=O)O)=CC[C@H]2c2ccc(Cl)c(Cl)c2)cc1 | / | ? | 3% | 24%[2.33 µM] | -14% | 30%
Cc1cc(C)nc(SCC(=O)N/N=C/c2cccc([N+](=O)[O-])c2)n1 | -1% | 5% | -10% | -23% | 40µM* | -24%
COc1ccc(OC)c(S(=O)(=O)N2CCC(c3ccncc3)CC2)c1 | / | -6% | / | 10%[59 µM] | -19% | 24%
Cc1cccc(Cn2cc3c(=O)n(CC(=O)Nc4c(C)cccc4C)nc-3c3cc(F)ccc32)c1 | / | -6% | / | -9%[59 µM] | -21% | -5%
O=C(Cc1ccccc1)N/N=C\c1ccc(Br)o1 | 6% | -7% | -8% | -1% | -19% | 24%
COc1ccc(NC(=O)CSc2nc3nc(C)c(Cc4ccc(C)cc4)c(C)n3n2)cc1OC | / | -3% | / | 3%[59 µM] | -17% | 5%
CCn1c(C)cc(/C=C2\NC(=O)N(CC(=O)Nc3ccc(F)cc3)C2=O)c1C | 2% | ? | -23% | / | ? | -5%
CCC(C)Nc1nc(N)c([N+](=O)[O-])c(NCc2ccccc2)n1 (centres undefined) | -8% | ? | / | -23% | 56µM* | ?
Nc1cccc(S(=O)(=O)N2CCN(S(=O)(=O)c3ccc4c(c3)OCCO4)CC2)c1 | / | / | / | / | -2% | /
Cc1sc(NC(=S)NC(=O)c2ccco2)c(C(N)=O)c1C | ? | -2% | / | 40µM* | -15%[11.4 µM] | 3%
CCCCS(=O)(=O)N1CCc2nc(-c3ccccc3)c3c(c2C1)CO[C@@H](C)C3 | -14% | / | / | / | / | /
CC(=O)Nc1ccc(NC(=O)c2nccnc2C(=O)O)cn1 | -10% | 50µM* | / | 21% | -9% | 11%
